{"source": "PubChem BioAssay AID588342", "about": "(National Center for Advancing Translational Sciences (NCATS), 2011)", "note": "Out of some 360,000 compounds screened, about 25,000 (6.9%) were called active. Roughly 9% stayed inconclusive and do not appear here. What follows is part of a selection rich in actives, with near analogues and random picks from the rest. Unmarked numbers belong to inactive results. Calls follow the shape of the dose curve; as a rule, active = well fitted inhibition curve with a large enough effect; inconclusive = small, poorly fitted or top-dose-only effect; inactive = flat fitted curve, though single readings scatter. Potency is read from the fitted curve at half-maximal effect."}
{"target": "Luciferin 4-monooxygenase (Photinus pyralis) (UniProt P08659)", "sequence (P08659 whole entry, looked up)": "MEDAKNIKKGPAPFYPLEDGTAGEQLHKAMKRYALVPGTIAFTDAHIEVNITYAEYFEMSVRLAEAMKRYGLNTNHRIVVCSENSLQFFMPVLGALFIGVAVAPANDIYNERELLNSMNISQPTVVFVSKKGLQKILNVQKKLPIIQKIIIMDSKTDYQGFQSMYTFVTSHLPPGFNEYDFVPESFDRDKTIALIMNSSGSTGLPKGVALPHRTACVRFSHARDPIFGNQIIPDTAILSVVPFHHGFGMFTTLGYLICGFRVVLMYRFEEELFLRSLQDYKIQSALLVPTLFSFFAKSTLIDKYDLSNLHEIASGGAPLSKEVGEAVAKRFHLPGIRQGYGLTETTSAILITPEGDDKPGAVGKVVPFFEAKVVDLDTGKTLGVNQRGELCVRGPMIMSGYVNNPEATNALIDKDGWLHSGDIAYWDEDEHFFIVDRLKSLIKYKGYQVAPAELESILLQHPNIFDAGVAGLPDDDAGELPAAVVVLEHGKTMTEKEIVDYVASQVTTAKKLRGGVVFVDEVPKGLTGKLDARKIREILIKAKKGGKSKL", "assay": "qHTS profiling assay for firefly luciferase inhibitor/activator using purifed enzyme and Km concentrations of substrates (counterscreen for miR-21 project); also: nearly all actives have a fitted effect of over 55% in size;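 as to activity change, negative = inhibition: plate controls were vehicle for no effect and reference inhibitor for full effect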", "settings": "purified FLuc, luminescence inhibition; series mostly up to 57.5 µM; activity change, negative = inhibition: at the top concentration", "procedure,_shortened": "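Purified P. pyralis luciferase, 10 nM final, with Km-level 10 uM D-luciferin and 10 uM ATP in 50 mM Tris acetate pH 7.5, 10 mM Mg acetate, 0.01% Tween-20, 0.05% BSA; 6-point qHTS titration about 60 µM downward; luminescence read.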", "units": {"activity change, negative = inhibition": "%"}}
{"compound": "CC(C)[C@H](NC(=O)N1CCn2c1nc1ccccc12)C(=O)NCCc1ccccc1", "activity change, negative = inhibition": 0.834}
{"compound": "O=C(CN1CCN(C2CCS(=O)(=O)C2)CC1)N1N=C(c2ccc(Cl)cc2)CC1c1ccco1", "note": "(configuration not stated)", "activity change, negative = inhibition": 0.655}
{"compound": "COc1ccc(NC(=O)Nc2ccc3nsnc3c2)cc1", "Potency": "6.75 µM (active)"}
{"compound": "CCN(C(=O)CSc1nnc(-c2ccc(OC(F)F)cc2)n1N)C1CCS(=O)(=O)C1", "note": "(configuration not stated)", "activity change, negative = inhibition": -1.63}
{"compound": "O=C(Nc1ccn(Cc2ccccc2)n1)c1cccc(F)c1", "Potency": "4.78 µM (active)"}
{"compound": "Cc1nn2c(=O)cc(COC(=O)c3cccc(NC(=O)COc4ccccc4Cl)c3)nc2s1", "Potency": "3.01 µM (active)"}
{"compound": "CC(=O)COc1ccc2c(-c3ccccc3)cc(=O)oc2c1", "Potency": "16.9 µM (active)"}
{"compound": "CN(C(=O)COc1nnc(-c2cccs2)c(-c2cccs2)n1)c1ccccc1", "activity change, negative = inhibition": 2.3}
{"compound": "COC(C(=O)Nc1ccc(C(C)=O)cc1)c1ccccc1", "note": "(configuration not stated)", "activity change, negative = inhibition": -2.83}
{"compound": "CCC(=O)N1CCc2cc(Br)cc(S(=O)(=O)CCC(=O)NCc3ccccc3OC)c21", "activity change, negative = inhibition": -9.49}
{"compound": "COc1ccc(C)cc1Nc1nc(-c2c(C)[nH]c3ccccc23)cs1", "Potency": "13.5 µM (active)"}
{"compound": "Cc1sc2ncnc(SCC(=O)Nc3ccc(CN4CCCC4)cc3)c2c1C", "activity change, negative = inhibition": 4.55}
{"compound": "CC(C)C(=O)Nc1nnc(Sc2ccc(N(C)C)cc2)s1", "activity change, negative = inhibition": 0.449}
{"compound": "O=C(NNc1ncnc2c1cnn2-c1ccccc1)c1ccco1", "Potency": "inactive"}
{"compound": "Cc1ccc2nc3c(cc(C(=O)NC4CCCCC4)c(=N)n3C(C)C)c(=O)n2c1", "activity change, negative = inhibition": -2.1}
{"compound": "O=C(NNC(=O)C(O)c1ccccc1)NC1CCCCC1", "note": "(configuration not stated)", "activity change, negative = inhibition": 3.66}
{"compound": "CCC(C)Cn1c(O)cc2nn(-c3nc4ccccc4s3)c(=O)c-2c1C", "note": "(configuration not stated)", "Potency": "0.301 µM (active)"}
{"compound": "CC(=O)NCC(=O)N(Cc1ccco1)C1(C(=O)NC2CCCC2)CCCCC1", "activity change, negative = inhibition": -1.26}
{"compound": "O=C1N/C(=N\\N=C\\c2ccco2)SC1Cc1ccc(F)cc1", "note": "(configuration not stated)", "activity change, negative = inhibition": -0.419}
{"compound": "O=C(CCS(=O)(=O)c1cc(Br)cc2c1N(C(=O)C1CC1)CC2)Nc1ccc(C(F)(F)F)cc1", "activity change, negative = inhibition": -0.598}
{"compound": "CN1CCN(S(=O)(=O)c2cccc(C(=O)O)c2)CC1", "activity change, negative = inhibition": -0.781}
{"compound": "COc1ccc(-n2nc(C(=O)Nc3cc(OC)c(OC)c(OC)c3)c3ccccc3c2=O)c(OC)c1", "activity change, negative = inhibition": -2.72}
{"compound": "CC(NC(=O)c1cc2c(=O)n3ccccc3nc2n(C(C)C)c1=N)c1ccccc1", "note": "(configuration not stated)", "activity change, negative = inhibition": -4.62}
{"compound": "O=C1CC(NNc2ccccc2)C(=O)N1c1cccc(Cl)c1", "note": "(configuration not stated)", "activity change, negative = inhibition": -17.8}
{"compound": "COc1ccc(CNC(=O)CS(=O)Cc2nc(-c3cccc(C)c3)oc2C)cc1", "note": "(configuration not stated)", "activity change, negative = inhibition": -17.5}
{"compound": "CCc1ccc(NS(=O)(=O)c2ccc3[nH]cc(C(=O)NCCc4cccc(C)c4)c(=O)c3c2)cc1", "activity change, negative = inhibition": -6.98}
{"compound": "CS(=O)(=O)c1ccc(C(=O)OCC(=O)NNC(=O)COc2ccc(Cl)cc2)cc1", "activity change, negative = inhibition": 3.41}
{"compound": "Cc1c(NC(=O)C(C)(C)C)cccc1-c1nc2ccccc2s1", "Potency": "4.78 µM (active)"}
{"compound": "Cc1cc(C(=O)OCC(=O)Nc2ccccc2Cl)c(C)o1", "activity change, negative = inhibition": -19.8}
{"compound": "CCCCSc1nc2ccccc2[nH]1", "Potency": "16.9 µM (active)"}
{"compound": "Cc1cccc(NC(=O)c2cc3c(C)nn(-c4ccccc4)c3s2)c1", "activity change, negative = inhibition": -2.33}
{"compound": "CCCOC(=O)c1c(NC(=O)c2cc3nc(-c4ccc(OC)cc4)cc(C(F)(F)F)n3n2)sc2c1CCCC2", "activity change, negative = inhibition": -5.72}
{"compound": "CCNC(=S)NNC(=O)c1ccc2ncccc2c1", "activity change, negative = inhibition": -6.07}
{"compound": "CC(=O)c1cc(-c2ccccc2)[nH]c1N1CCCC1", "activity change, negative = inhibition": -0.486}
{"compound": "Cc1cc(C(=O)COC(=O)C2CC2)c(C)n1-c1ccc(F)cc1", "Potency": "0.169 µM (active)"}
{"compound": "Cc1ccc(CNC(=O)CCNS(=O)(=O)c2ccc3c(c2)oc(=O)n3C)cc1", "activity change, negative = inhibition": -3.82}
{"compound": "CCOc1ccc(N(CC)C(=O)C2CCN(S(=O)(=O)c3cccc4nonc34)CC2)cc1", "activity change, negative = inhibition": 5.23}
{"compound": "CCOc1ccc(CNC(=O)C2CCCN(S(=O)(=O)N(CC)c3ccc(OCC)cc3)C2)cc1", "note": "(configuration not stated)", "activity change, negative = inhibition": -14.8}
{"compound": "CCN(CC)c1ccc(NC(=O)Cn2nc3c(cc2=O)CCCC3)c(C)c1", "activity change, negative = inhibition": -0.779}
{"compound": "CCC(=O)N1c2ccccc2CC1C(=O)N1CCN(c2ccccc2F)CC1", "note": "(configuration not stated)", "activity change, negative = inhibition": -2.51}
{"compound": "O=C(COc1ccccc1O)NC1CCCC1", "activity change, negative = inhibition": -1.18}
{"compound": "Cc1ccn2c(=O)c(NC(=O)c3cccc4ccccc34)c(C)nc2c1", "activity change, negative = inhibition": 0.894}
{"compound": "COc1ccc(N2CCN(CCNC(=O)c3nnc(Cc4c(F)cccc4Cl)o3)CC2)cc1", "activity change, negative = inhibition": 4.25}
{"compound": "CCCc1cc(C(=O)Nc2ccc(Cl)cn2)cs1", "Potency": "0.478 µM (active)"}
{"compound": "O=C(Nc1cccc2ccccc12)c1onc2c1CCCC2", "Potency": "8.49 µM (active)"}
{"compound": "COc1cccc(N2CCN(S(=O)(=O)c3cc(Br)cc4c3N(C(=O)C3CC3)CC4)CC2)c1", "activity change, negative = inhibition": 0.1}
{"compound": "CCOC(=O)c1c(NC(=O)Cc2coc3ccc(CC)cc23)sc2c1CCC2", "activity change, negative = inhibition": 3.62}
{"compound": "CC(C)(C)c1nnc(N/N=C/c2ccc(O)cc2)n(N)c1=O", "Potency": "13.5 µM (active)"}
{"compound": "CCOc1cc(C2C(C(=O)Nc3ccc(OC)cc3)=C(C)Nc3nc(SC)nn32)ccc1O", "note": "(configuration not stated)", "activity change, negative = inhibition": -0.395}
{"compound": "CCc1ccc(-c2cc3c(=O)n(CC(=O)NCCCN4CCN(Cc5ccccc5)CC4)nc(C)n3n2)cc1", "Potency": "8.49 µM (active)"}
{"compound": "COc1ccc(C(=O)OC(C)C(=O)NC2CCCC2)cc1S(=O)(=O)N1CCOCC1", "note": "(configuration not stated)", "activity change, negative = inhibition": 0.5}
{"compound": "CCOc1ccc(NC(=O)c2cnn(-c3ccccc3)c2-n2cccc2)cc1", "activity change, negative = inhibition": -19.4}
{"compound": "Cc1cccc(Cn2c(=O)n(CCC(=O)NCCc3ccc(Cl)cc3)c(=O)c3sccc32)c1", "activity change, negative = inhibition": -3.53}
{"compound": "Cc1cc2nc(-c3ccc(NC(=O)c4cccnc4)cc3)oc2cc1C", "Potency": "6.75 µM (active)"}
{"compound": "CN(Cc1ccccc1)C(=O)c1cc2c(=O)n(C)c3ccccc3c2s1", "activity change, negative = inhibition": -13.9}
{"compound": "Cc1ccc(C(=O)CCC(=O)N(C)CC(=O)Nc2c(Cl)cccc2Cl)cc1", "activity change, negative = inhibition": -16.9}
{"compound": "C=CCN1C(=O)C(Cc2cccc(Cl)c2)S/C1=N/N=C/c1ccco1", "note": "(configuration not stated)", "activity change, negative = inhibition": 1.23}
